Screening data from PubChem.
A selection: hits, their analogues and other compounds. The true share with any hit is near 2.3%.
Mcl1-Bid inh: Mcl-1/Bid binding inhibitors, primary screen, biochemical, TR-FRET, 1536-well; Induced myeloid leukemia cell differentiation protein Mcl-1 (Homo sapiens), Q07820; TR-FRET Mcl-1/Bid-Dy647 peptide binding; inhibition, % at 21.7 µM; actives 0.97% (n = 220,000);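 active = compounds that cut the binding signal by more than half at the single screening dose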;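 also: His-tagged Mcl-1 with europium anti-His antibody binding Bid BH3 peptide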
Target sequence (Q07820 whole entry, looked up): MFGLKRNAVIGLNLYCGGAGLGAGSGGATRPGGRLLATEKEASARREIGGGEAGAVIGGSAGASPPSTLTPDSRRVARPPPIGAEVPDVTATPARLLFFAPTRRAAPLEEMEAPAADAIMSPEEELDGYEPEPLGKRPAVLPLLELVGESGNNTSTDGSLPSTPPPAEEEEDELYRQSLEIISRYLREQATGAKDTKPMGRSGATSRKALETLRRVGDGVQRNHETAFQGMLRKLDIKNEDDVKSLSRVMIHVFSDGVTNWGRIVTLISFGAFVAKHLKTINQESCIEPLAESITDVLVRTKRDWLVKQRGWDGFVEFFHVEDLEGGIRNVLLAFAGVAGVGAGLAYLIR
MCL1 BIM primary: inhibitors of MCL1 binding to BIM-BH3, primary screen, biochemical, fluorescence polarization; Induced myeloid leukemia cell differentiation protein Mcl-1 (Homo sapiens), Q07820; GST-MCL1 / FITC-Bim-BH3 fluorescence polarization; inhibition, % at 10.9 µM; actives 0.68% (n = 320,000); AID 2057, 2009;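 active = inhibition above the mean inhibition of all tested compounds plus 3 SD, set per campaign, cut at about 40% in these data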;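 also: higher means more loss of mP so more displacement of Bim peptide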
BCLXL inh: inhibitors of human Bcl-xL, primary screen, biochemical, fluorescence polarization, HTS. inhibition, % at 10.9 µM. AID 2129, 2009. actives 0.7% (n = 320,000). GST-Bcl-xL / FITC-Bim BH3 peptide fluorescence polarization;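 active = inhibition above the mean of all tested compounds plus 3 SD, cutoff set per campaign, cut at about 30% in these data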;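 also: inhibitors lower millipolarization by displacing the labeled peptide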
Mcl1 Noxa PPI: Mcl-1/Noxa binding inhibitors, primary screen, biochemical, TR-FRET, 1536-well; TR-FRET Mcl-1/Noxa peptide binding, 2 h; inhibition, % at 21.7 µM; actives 1.5% (n = 220,000); AID 1022, 2008;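 active = compounds that cut the protein-peptide binding signal by more than 50% relative to plate controls in a single-dose test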;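 also: His-tagged Mcl-1 with rhodamine Noxa BH3 peptide and terbium anti-His antibody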
GLD-1 TGE inh: GLD-1/TGE RNA complex disruptors, primary screen, biochemical, fluorescence polarization; Female germline-specific tumor suppressor gld-1 (Caenorhabditis elegans), Q17339; purified GLD-1 + fluorescein TGE RNA; inhibition, % at 5.96 µM; actives 0.44% (n = 320,000);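 active = percent inhibition above a per-plate cutoff, the plate mean of test compounds plus 3 SD, cut at about 30% in these data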
Mcl-1 Bim block: inhibitors of Bim peptide binding to Mcl-1, primary screen, biochemical, bead-based flow cytometry, multiplex. AID 1009, 2008. Induced myeloid leukemia cell differentiation protein Mcl-1 (Homo sapiens), Q07820. inhibition, % at 10 µM. Bim peptide-Mcl-1 binding. actives 0.1% (n = 190,000); in the data active = inhibition above about 40%
A number is an active result.

Results for NS(=O)(=O)c1ccc(Nc2nc(-c3ccc4ccccc4c3)cs2)cc1 ?
Mcl1-Bid inh: inactive; MCL1 BIM primary: inactive; BCLXL inh: inactive; Mcl1 Noxa PPI: inactive; GLD-1 TGE inh: inactive; Mcl-1 Bim block: inactive

How did O=C(O)Cc1sc(Nc2ccc(Cl)cc2)nc1-c1cccs1 do in these assays?
Mcl1-Bid inh: inactive; Mcl1 Noxa PPI: 73; Mcl-1 Bim block: inactive

Results for Cn1c(CCNC(=O)c2ccccc2F)nnc1SCC(=O)Nc1nncs1 ?
MCL1 BIM primary: inactive; BCLXL inh: inactive; GLD-1 TGE inh: inactive

Results for CC(C)(C)C(=O)NC1CCN(S(C)(=O)=O)CC1 ?
Mcl1-Bid inh: 58; MCL1 BIM primary: inactive; BCLXL inh: inactive; Mcl1 Noxa PPI: inactive; GLD-1 TGE inh: inactive; Mcl-1 Bim block: inactive

Results for CCC1CSC(Nc2ccc(C(=O)/C=C/c3cccc(C)c3)cc2)=N1 (configuration not stated) ?
Mcl1-Bid inh: inactive; MCL1 BIM primary: inactive; BCLXL inh: inactive; Mcl1 Noxa PPI: 85; GLD-1 TGE inh: inactive; Mcl-1 Bim block: inactive

Results for CS(=O)(=O)Nc1ccc(-c2cn3c(n2)SCC3)cc1 ?
MCL1 BIM primary: inactive; BCLXL inh: inactive; GLD-1 TGE inh: inactive

Results for OC1(c2cccnc2)CCN(Cc2nnnn2C2CCCCC2)CC1 ?
Mcl1-Bid inh: 51.5; MCL1 BIM primary: inactive; BCLXL inh: inactive; Mcl1 Noxa PPI: inactive; GLD-1 TGE inh: inactive; Mcl-1 Bim block: inactive

Results for COc1ccc(N2CCN(C(=O)c3cc(C)on3)CC2)cc1 ?
MCL1 BIM primary: inactive; BCLXL inh: inactive; GLD-1 TGE inh: inactive

What do the screens show for `Cc1cc(-c2ccc(N=Nc3c(S(=O)(=O)O)cc4cc(S(=O)(=O)O)cc(N)c4c3O)c(C)c2)ccc1N=Nc1c(S(=O)(=O)O)cc2cc(S(=O)(=O)O)cc(N)c2c1O`?
MCL1 BIM primary: 96; BCLXL inh: 65; GLD-1 TGE inh: inactive

Results for CCC(=O)N(CC)C1=C(O)c2ccccc2C(=O)C1=O ?
Mcl1-Bid inh: inactive; MCL1 BIM primary: inactive; BCLXL inh: inactive; Mcl1 Noxa PPI: 84.7; GLD-1 TGE inh: inactive; Mcl-1 Bim block: inactive

How did Cc1ccc(NC2c3ncccc3C(=O)N2Cc2ccc(F)cc2)cc1 (configuration not stated) do in these assays?
Mcl1-Bid inh: 51; MCL1 BIM primary: inactive; BCLXL inh: inactive; Mcl1 Noxa PPI: inactive; GLD-1 TGE inh: inactive; Mcl-1 Bim block: inactive

How did C=CCN1C(=O)/C(=C/c2ccc(O)cc2)S/C1=N/c1nccs1 do in these assays?
Mcl1-Bid inh: inactive; MCL1 BIM primary: inactive; BCLXL inh: inactive; Mcl1 Noxa PPI: inactive; GLD-1 TGE inh: inactive; Mcl-1 Bim block: inactive

How did O=S(=O)(Nc1nc2ccccc2nc1NCc1ccco1)c1ccc(Cl)cc1 do in these assays?
Mcl1-Bid inh: inactive; MCL1 BIM primary: inactive; BCLXL inh: inactive; Mcl1 Noxa PPI: inactive; GLD-1 TGE inh: inactive; Mcl-1 Bim block: inactive

Results for O=C(CN1C(=O)NC2(CCCc3ccccc32)C1=O)NCc1cccs1 (configuration not stated) ?
MCL1 BIM primary: inactive; BCLXL inh: inactive; GLD-1 TGE inh: inactive

How did O=c1c(C(c2ccc(Br)cc2)c2c(O)nc3n(c2=O)CCCS3)c(O)nc2n1CCCS2 do in these assays?
Mcl1-Bid inh: inactive; MCL1 BIM primary: inactive; BCLXL inh: inactive; Mcl1 Noxa PPI: inactive; GLD-1 TGE inh: inactive

How did Fc1cccc(Nc2nc(-c3ccncc3)nc3ccccc23)c1 do in these assays?
Mcl1-Bid inh: inactive; MCL1 BIM primary: inactive; BCLXL inh: inactive; Mcl1 Noxa PPI: inactive; GLD-1 TGE inh: inactive; Mcl-1 Bim block: 47

How did CN(C)CCOc1ccccc1C(C)(C)C do in these assays?
Mcl1-Bid inh: 63; MCL1 BIM primary: inactive; BCLXL inh: inactive; Mcl1 Noxa PPI: inactive; GLD-1 TGE inh: inactive; Mcl-1 Bim block: inactive
